# Source: PubChem BioAssay
# Values joined by “and” are separate entries in the source; they are usually repeats but may differ in a detail not shown here. Equal values may be shown once. Records with an inconclusive call do not appear. For part of these data: Results with a measured potency or affinity are listed apart. Active and inactive are the calls of the source.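 How the source made its calls, unless noted: active means compounds whose cell count with miR-34 switched on is under 0.7 times the count with it off; inactive means the rest.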
# Tests used:
# [1] = biological target: 6-phosphogluconate dehydrogenase, decarboxylating (Homo sapiens) (UniProt P52209); assay: 6PGD enzyme inhibitors, primary screen, biochemical, human, recombinant enzyme, NADPH absorbance (AID 1159550;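 active means at least 20% inhibition of 6-phosphogluconate dehydrogenase activity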); details: recombinant 6PGD, NADPH absorbance 341 nm; at 10 µM; stronger effect = higher value
# Chain of 6-phosphogluconate dehydrogenase, decarboxylating (Homo sapiens) (P52209 whole entry, looked up): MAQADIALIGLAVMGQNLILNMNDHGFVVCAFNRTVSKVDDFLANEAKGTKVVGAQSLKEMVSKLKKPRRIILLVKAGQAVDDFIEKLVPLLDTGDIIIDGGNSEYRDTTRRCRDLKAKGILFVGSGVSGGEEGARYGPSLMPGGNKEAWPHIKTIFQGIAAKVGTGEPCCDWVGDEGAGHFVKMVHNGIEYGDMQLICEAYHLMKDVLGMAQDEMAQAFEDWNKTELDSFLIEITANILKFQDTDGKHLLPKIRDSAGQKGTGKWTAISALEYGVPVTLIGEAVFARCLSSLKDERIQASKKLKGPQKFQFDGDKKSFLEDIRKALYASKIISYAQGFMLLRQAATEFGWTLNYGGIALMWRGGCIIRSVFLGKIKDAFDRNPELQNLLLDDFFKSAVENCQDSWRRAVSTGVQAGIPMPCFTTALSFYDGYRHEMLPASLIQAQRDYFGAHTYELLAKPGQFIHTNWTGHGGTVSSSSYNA
# [2] = JHH-DIPG-1 glioma cell viability, MIPE5.0 library, CellTiter-Glo luminescence, qHTS (AID 1347067; cut-off not given, nearly all actives have AC50 up to about 26 µM;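 further: cells exposed to compound for 48 hours before readout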); details: JHH-DIPG-1 glioma viability, CellTiter-Glo ATP luminescence
# [3] = sensitizers of A549 cells to miR-34 induction, primary screen, imaging, A549 dox-inducible miR-34, nuclei and caspase counts (AID 1347080); details: A549 miR-34 inducible, Hoechst nuclei count, 48 h
# [4] = biological target: NAD(+) hydrolase SARM1 (Homo sapiens) (UniProt Q6SZW1); assay: SARM1 TIR NADase inhibitors, cell lysate, NAD-Glo luminescence (AID 1508614;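 active means compound whose remaining NAD level is above about 45 nM, limit read from the data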); details: SAM-TIR HEK293T lysate NADase, at 1 µM, stronger effect = higher value
# Chain of NAD(+) hydrolase SARM1 (Homo sapiens) (Q6SZW1 whole entry, looked up, the tested form may be a part): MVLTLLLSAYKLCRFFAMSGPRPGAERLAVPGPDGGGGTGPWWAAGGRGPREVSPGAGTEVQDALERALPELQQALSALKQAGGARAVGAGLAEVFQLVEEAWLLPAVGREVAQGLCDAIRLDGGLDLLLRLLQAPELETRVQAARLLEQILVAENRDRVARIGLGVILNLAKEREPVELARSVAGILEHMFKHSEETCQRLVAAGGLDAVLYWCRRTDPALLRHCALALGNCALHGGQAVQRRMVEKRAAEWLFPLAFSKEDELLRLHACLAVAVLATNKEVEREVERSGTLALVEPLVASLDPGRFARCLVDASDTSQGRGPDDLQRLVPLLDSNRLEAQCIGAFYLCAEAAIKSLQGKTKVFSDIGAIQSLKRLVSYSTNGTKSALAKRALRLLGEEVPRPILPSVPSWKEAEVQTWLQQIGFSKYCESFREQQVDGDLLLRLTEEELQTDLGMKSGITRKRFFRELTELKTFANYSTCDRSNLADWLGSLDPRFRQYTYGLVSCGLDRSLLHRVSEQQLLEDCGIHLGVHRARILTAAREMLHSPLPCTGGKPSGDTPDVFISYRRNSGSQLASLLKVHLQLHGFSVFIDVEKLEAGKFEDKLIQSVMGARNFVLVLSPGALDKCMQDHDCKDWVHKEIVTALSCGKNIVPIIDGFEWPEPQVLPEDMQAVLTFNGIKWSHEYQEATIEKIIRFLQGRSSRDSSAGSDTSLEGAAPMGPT
# [5] = biological target: Mitogen-activated protein kinase 7 (Homo sapiens) (UniProt Q13164); assay: ERK5 transactivation activators in reporter cells, primary screen, cell-based, HTS (AID 1508626;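 active means luciferase signal above three times the same-plate solvent-only control wells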;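 further: luciferase driven by Gal4-ERK5 fusion binding five Gal4 sites before minimal TATA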); details: HeLa Gal4-ERK5 transactivation, 18 h, at 5 µM, stronger effect = higher value
# Chain of Mitogen-activated protein kinase 7 (Homo sapiens) (Q13164 whole entry, looked up, the tested form may be a part): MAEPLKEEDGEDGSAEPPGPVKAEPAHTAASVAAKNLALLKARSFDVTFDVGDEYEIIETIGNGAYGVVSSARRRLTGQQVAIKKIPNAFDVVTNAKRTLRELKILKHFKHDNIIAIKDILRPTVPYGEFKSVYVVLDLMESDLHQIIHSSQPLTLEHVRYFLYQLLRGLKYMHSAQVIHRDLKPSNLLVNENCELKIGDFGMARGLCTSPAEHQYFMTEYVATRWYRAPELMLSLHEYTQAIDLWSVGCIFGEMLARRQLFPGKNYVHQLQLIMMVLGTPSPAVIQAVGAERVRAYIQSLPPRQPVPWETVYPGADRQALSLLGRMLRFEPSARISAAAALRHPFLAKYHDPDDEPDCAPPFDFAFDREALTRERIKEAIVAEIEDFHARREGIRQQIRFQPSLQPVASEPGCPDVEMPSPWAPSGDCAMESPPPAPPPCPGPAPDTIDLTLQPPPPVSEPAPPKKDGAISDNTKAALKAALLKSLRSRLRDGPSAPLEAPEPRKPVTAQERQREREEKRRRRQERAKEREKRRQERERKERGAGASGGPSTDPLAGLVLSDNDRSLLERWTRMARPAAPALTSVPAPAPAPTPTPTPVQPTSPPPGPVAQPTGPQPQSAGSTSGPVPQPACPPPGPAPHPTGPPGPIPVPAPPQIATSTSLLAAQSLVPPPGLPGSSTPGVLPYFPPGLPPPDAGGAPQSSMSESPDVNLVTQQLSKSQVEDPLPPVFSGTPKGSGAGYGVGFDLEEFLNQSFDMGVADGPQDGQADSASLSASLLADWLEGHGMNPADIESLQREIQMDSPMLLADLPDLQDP
# [6] = viability rescue of complex I mutant cybrids, primary screen, cell-based, galactose medium, ATP luminescence (AID 1645843;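 active means z-score of at least 1.8 in each of two replicates, scored against plate mean and spread of sample wells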;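 further: positive z means more ATP and so rescue of galactose-driven cybrid death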); details: complex I mutant cybrid cells, 72 h, stronger effect = higher value
# [7] = ICB984 medulloblastoma cell growth inhibition, synergistic combos for chromothripsis tumors, cisplatin or BGB combos (AID 1671451; call rule not given here;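 further: cells exposed for 96 hours before readout; 0% = vehicle DMSO and 100% = killing by high DMSO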); details: ICB984 medulloblastoma cells, drug combinations, stronger effect = higher value
# [8] = growth inhibition of DIPG glioma cells, dose response, cell-based, SU-DIPG-XIII, MIPE4.0, CellTiter-Glo, qHTS (AID 1347061; cut-off not given, nearly all actives have AC50 up to about 37 µM;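 further: cells exposed to compound for 48 hours before readout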); details: SU-DIPG-XIII viability, CellTiter-Glo ATP luminescence
# [9] = growth inhibition of DIPG glioma cells, dose response, cell-based, JHH-DIPG-1, MIPE4.0, CellTiter-Glo, qHTS (AID 1347062; cut-off not given, nearly all actives have AC50 up to about 27 µM;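 on AC50: cells exposed to compound for two days before readout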); details: JHH-DIPG-1 viability, CellTiter-Glo ATP luminescence
# [10] = survival rescue of mitochondrial mutant cells in low glucose, primary screen, MELAS cybrids, Rieske KO mouse fibroblasts, CellTiter-Glo (AID 1508586;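 active means mean z-score across replicates of 1.96 or higher in either the MELAS or the Rieske mutant cell line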;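 further: z relative to plate mean and SD of compound and empty wells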)
# [11] = liver-stage malaria parasite growth inhibition, primary screen, cell-based, HepG2, luciferase luminescence, HepG2 viability (AID 624349; in the data active means parasite load remaining mostly below about 12%, no sharp cut-off; inactive means mostly above about 10%;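 further: 100% = mean of DMSO negative control wells on the same plate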); details: P. berghei liver stage in HepG2, luciferase luminescence, concentration not given here; parasite load remaining: stronger effect = lower value; viability: measured here: HepG2 viability without parasites
# [12] = growth inhibition of DIPG glioma cells, dose response, cell-based, SU-DIPG-IV, MIPE4.0, CellTiter-Glo, qHTS (AID 1347063; cut-off not given, nearly all actives have AC50 up to about 30 µM;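 further: compound exposure lasted 48 hours before the viability readout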); details: SU-DIPG-IV viability, CellTiter-Glo ATP luminescence
# [13] = polyglutamine-triggered caspase-3 activation inhibitors, cell-based (AID 1583); details: polyglutamine-induced caspase-3 activation, cell assay; stronger effect = higher value;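 tested at 10 µM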
# [14] = suppressors of polyQ aggregation in yeast, 75Q-TubU reporter (AID 1593); details: Yeast 75Q polyglutamine aggregation reporter
# [15] = rescue of polyQ-huntingtin neuronal dysfunction in worms, whole organism, C. elegans mechanosensory neurons, N-terminal huntingtin (AID 1599); details: touch response, stronger effect = higher value
# [16] = inhibitors of mitochondrial cytochrome c release, biochemical, purified mitochondria (AID 1603); details: stronger effect = lower value;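 further: mouse liver mitochondria challenged with calcium chloride; signal normalized to the plate average as 100%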
# [17] = inhibitors of polyQ protein aggregation (AID 1604); details: polyglutamine-induced protein aggregation inhibition assay; stronger effect = higher value; tested at 2.5 µM
# [18] = enhancers of glutamate uptake in motor neurons, MN-1 cell line (AID 1612); details: MN-1 motor neuron cells, stronger effect = higher value;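 further: tested at 1 µM final; 0% = mean of DMSO vehicle wells on each plate; positive means more glutamate uptake than control and negative means less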
# [19] = suppressors of polyglutamine aggregation in yeast, 75Q-TubH (AID 1616); details: S. cerevisiae 75Q-TubH polyglutamine aggregation suppression; stronger effect = higher value
# [20] = stronger effect = lower value, cell number ratio, induced over uninduced
# [21] = measured here: relative caspase fold change +Dox/-Dox
# [22] = measured here: total cells with miR-34 induction, stronger effect = lower value
# [23] = measured here: total cells without miR-34 induction
# [24] = MELAS cybrid survival, CellTiter-Glo 48 h, stronger effect = higher value
# [25] = Rieske KO mouse fibroblast survival, CellTiter-Glo 72 h
compound,measurement,setting,value
COc1cc(NS(C)(=O)=O)ccc1Nc1c2ccccc2nc2ccccc12,inhibition,[1],-14.7% (inactive)
same,AC50,[2],16600 nM (active)
same,fold change,[3]; [20],0.846 (inactive)
same,fold change,[3]; [21],1.94
same,cell count,[3]; [22],867
same,cell count,[3]; [23],1020
same,remaining NAD,[4],10 nM (inactive)
same,luciferase signal,[5],52 AU (inactive)
same,z-score,[6],-1.31 (inactive)
same,inhibition,"[7]; BGB IC20 combo, at 0.005 µM",-6.17% and -3.09%
same,inhibition,"[7]; BGB IC40 combo, at 0.005 µM",3.68% and -48.5%
same,inhibition,"[7]; BGB IC40 combo, at 0.05 µM",39.5% and 18.4%
same,inhibition,[7]; at 0.5 µM,-24.7% (inactive) and -27.8% (inactive)
same,inhibition,"[7]; cisplatin combo, at 0.05 µM",39.5% and 15.2%
same,inhibition,"[7]; cisplatin combo, at 0.5 µM",-38.9% and -24.5%
same,inhibition,"[7]; cisplatin combo, at 5 µM",-5% and -33%
same,inhibition,"[7]; measured here: 5 uM single agent, at 5 µM",3.59% and -0.607%
O=C(O)C1=CCCNC1,inhibition,[1],-3.98% (inactive)
same,fold change,[3]; [20],0.989 (inactive) and 0.96 (inactive)
same,fold change,[3]; [21],0.827 and 0.802
same,cell count,[3]; [22],8890 and 8940
same,cell count,[3]; [23],8980 and 9310
same,luciferase signal,[5],48 AU (inactive)
same,z-score,[6],0.54 (inactive) and -0.25 (inactive)
CC(=O)[C@H]1CC[C@H]2[C@@H]3CCC4=CC(=O)CC[C@]4(C)[C@H]3CC[C@]12C,inhibition,[1],14.1% (inactive)
same,AC50,[8],1870 nM (active)
same,outcome,[9],inactive
same,fold change,[3]; [20],1.08 (inactive) and 0.812 (inactive) and 0.853 (inactive)
same,fold change,[3]; [21],0.82 and 1.33 and 1.49
same,cell count,[3]; [22],8120 and 7150 and 6560
same,cell count,[3]; [23],7520 and 8800 and 7700
same,z-score,[10]; [24],-0.398 (inactive) and 0.245 (inactive)
same,z-score,[10]; [25],-0.301 and 1.24
same,remaining NAD,[4],10 nM (inactive)
same,luciferase signal,[5],28 AU (inactive)
same,z-score,[6],-0.485 (inactive) and -1.04 (inactive)
C=C1C(=O)O[C@H]2[C@H]1CC/C(C)=C/CC[C@@]1(C)O[C@@H]21,inhibition,[1],4.61% (inactive)
same,fold change,[3]; [20],0.99 (inactive)
same,fold change,[3]; [21],0.618
same,cell count,[3]; [22],8550
same,cell count,[3]; [23],8630
same,z-score,[6],1.27 (inactive)
CN[C@H](CC(C)C)C(=O)N[C@H]1C(=O)N[C@@H](CC(N)=O)C(=O)N[C@H]2C(=O)N[C@H]3C(=O)N[C@H](C(=O)N[C@H](C(=O)O)c4cc(O)cc(O)c4-c4cc3ccc4O)[C@H](O)c3ccc(c(Cl)c3)Oc3cc2cc(c3O[C@@H]2O[C@H](CO)[C@@H](O)[C@H](O)[C@H]2O[C@H]2C[C@](C)(N)[C@H](O)[C@H](C)O2)Oc2ccc(cc2Cl)[C@H]1O,parasite load remaining,[11],70.2% (inactive)
same,viability,[11],74.3%
same,inhibition,[1],3.51% (inactive)
same,outcome,[8],inactive
same,outcome,[9],inactive
same,outcome,[12],inactive
same,outcome,[2],inactive
same,fold change,[3]; [20],0.946 (inactive)
same,fold change,[3]; [21],1.32
same,cell count,[3]; [22],9810
same,cell count,[3]; [23],10400
same,remaining NAD,[4],10 nM (inactive)
same,luciferase signal,[5],68 AU (inactive)
same,z-score,[6],0.26 (inactive)
CCCn1c(=O)c2[nH]c(C3CCCC3)nc2n(CCC)c1=O,inhibition,[13],8.56%
same,score,[14],1.24
same,rescue above control,[15],18.1
same,cytochrome c release ratio,[16],0.92
same,inhibition of aggregation,[17],1.59%
same,glutamate uptake change,[18],-12.9%
same,aggregation suppression score,[19],1.32
same,inhibition,[1],11.4% (inactive)
same,fold change,[3]; [20],1.02 (inactive) and 0.942 (inactive)
same,fold change,[3]; [21],1.07 and 0.717
same,cell count,[3]; [22],7850 and 7600
same,cell count,[3]; [23],7700 and 8070
same,z-score,[6],1.02 (inactive) and 0.16 (inactive)
C[C@H](CCC(=O)O)[C@H]1CC[C@H]2[C@@H]3[C@H](O)C[C@@H]4C[C@H](O)CC[C@]4(C)[C@H]3CC[C@]12C,parasite load remaining,[11],42% (inactive) and 91.9% (inactive)
same,viability,[11],46.4% and 85.3%
same,inhibition,[1],-1.04% (inactive)
same,outcome,[8],inactive
same,outcome,[9],inactive
same,outcome,[12],inactive
same,outcome,[2],inactive
same,fold change,[3]; [20],0.917 (inactive)
same,fold change,[3]; [21],1.03
same,cell count,[3]; [22],9290
same,cell count,[3]; [23],10100
same,z-score,[10]; [24],0.377 (inactive)
same,z-score,[10]; [25],-0.0721
same,remaining NAD,[4],10 nM (inactive)
same,luciferase signal,[5],112 AU (inactive)
C[C@H]1O[C@@H](O[C@H]2[C@@H](O)C[C@H](O[C@H]3[C@@H](O)C[C@H](O[C@H]4CC[C@@]5(C)[C@H](CC[C@@H]6[C@@H]5C[C@@H](O)[C@]5(C)[C@@H](C7=CC(=O)OC7)CC[C@]65O)C4)O[C@@H]3C)O[C@@H]2C)C[C@H](O)[C@@H]1O,parasite load remaining,[11],-10.5% (inactive) and 8.38% (inactive)
same,viability,[11],46.2% and 21%
same,inhibition,[1],-1.7% (inactive)
same,AC50,[8],95.9 nM (active)
same,AC50,[9],30.3 nM (active)
same,AC50,[12],241 nM (active)
same,AC50,[2],66.1 nM (active)
same,fold change,[3]; [20],0.979 (inactive)
same,fold change,[3]; [21],2.27
same,cell count,[3]; [22],512
same,cell count,[3]; [23],523
same,z-score,[10]; [24],-1.21 (inactive)
same,z-score,[10]; [25],0.0199
same,remaining NAD,[4],10 nM (inactive)
same,luciferase signal,[5],24 AU (inactive)
